Where “and” joins values, the source holds several entries; their conditions need not be identical. Identical values can stand only once. Records with an inconclusive call do not appear. Calls of active or inactive are those of the source. Unless noted, no cut-off is given here; in the data, nearly all actives have AC50 up to about 30 µM.

Test [1] can be described thus: Wnt pathway potentiators raising nuclear beta-catenin – imaging, WNT3A-conditioned medium, mouse C2C12, NPC library, primary screen (AID 1117326; in the data active = nuclear beta-catenin stimulation mostly above about 4.2%, no sharp cut-off; inactive = mostly below about 10%; note: reference of the scale not given here). The following applies: stronger effect = higher value.
Test [2] can be described thus: stimulators of insulin release from INS-1E, primary screen, cell-based, 5 mM glucose, NPC library (AID 1117329;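 active = compound raises insulin release from rat beta cells at 5 mM glucose, no numeric limit stated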; note: reference of the scale not given here). As to conditions: rat INS-1E insulin secretion, at 10 µM, stronger effect = higher value.
Test [3] can be described thus: growth inhibition of GSK3B-pretreated HCT116 cells – cell-based, CellTiter-Glo, 0.2 to 20 µM (AID 1117336;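 active = compounds lowering colon cancer cell viability after pretreatment blocking the GSK3B kinase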). As to conditions: HCT116 viability after GSK3B inhibitor, at 20 µM, stronger effect = higher value.
The nature of test [4]: inhibition of endothelial tube formation, primary screen, imaging, VEGF stimulated, CD31 staining, tube area, NPC library (AID 1117340;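 active = compound that reduces growth-factor-driven endothelial tube area in a mixed cell culture, no cutoff stated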). As to conditions: VEGF-stimulated ADSC/ECFC co-culture, at 10 µM, stronger effect = higher value.
A short description of test [5]: GLP1 release stimulators, primary, NCI-H716, NPC library (AID 1117341;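 active = compound raises GLP1 secretion from the human gut endocrine cells, with no numeric limit stated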; note: reference of the scale not given here). As to conditions: NCI-H716 cells, at 10 µM, stronger effect = higher value.
Test [6] can be described thus: HCT116 colon cancer cell growth inhibition, primary screen, CellTiter-Glo luminescence, NPC library (AID 1117342;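 active = compounds that lower survival of HCT116 colon cancer cells in the luminescence readout, no numeric limit stated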). As to conditions: at 20 µM (top of the series).
Test [7] in a line: reduced SW480 viability measured with CellTiter-Glo, NPC library, primary (AID 1117343;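 active = compounds that lower viability of the colon cancer cells in the luminescence readout, with no numeric limit stated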). As to conditions: CellTiter-Glo luminescence; at 20 µM (top of the series) unless noted.
Test [8] can be described thus: NPC library primary testing for decreased DLD-1 cell viability via CellTiter-Glo (AID 1117346;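 active = compounds that lower survival of DLD-1 colon cancer cells in the luminescence readout, no cutoff given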). As to conditions: DLD-1 viability, CellTiter-Glo luminescence; at 20 µM (top of the series).
Test [9] in a line: viability loss in pontine glioma line – cell-based, JHH-DIPG-1, MIPE4.0, CellTiter-Glo, qHTS, dose response (AID 1347062; cut-off not given, nearly all actives have AC50 up to about 27 µM). As to conditions: JHH-DIPG-1 viability, CellTiter-Glo ATP luminescence.
A short description of test [10]: viability loss in pontine glioma line – cell-based, SU-DIPG-IV, MIPE4.0, CellTiter-Glo, qHTS, dose response (AID 1347063).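 Note: compound exposure lasted 48 hours before the viability readout.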 The following applies: CellTiter-Glo ATP luminescence.
The nature of test [11]: MELAS cybrid and Rieske KO viability enhancers – cell-based, MELAS cybrids, Rieske KO mouse fibroblasts, CellTiter-Glo, primary screen (AID 1508586;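 active = mean z-score across replicates of 1.96 or higher in either the MELAS or the Rieske mutant cell line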;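 note: z relative to plate mean and SD of compound and empty wells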). The following applies: low glucose.
The nature of test [12]: viability loss with induced miR-34 in A549 – imaging, A549 dox-inducible miR-34, nuclei and caspase counts, primary screen (AID 1347080;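 active = compounds whose cell count with miR-34 switched on is under 0.7 times the count with it off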). As to conditions: A549 miR-34 inducible, Hoechst nuclei count, 48 h.
The nature of test [13]: viability loss in pontine glioma line – cell-based, SU-DIPG-XXV, MIPE5.0, CellTiter-Glo, qHTS, dose response (AID 1347065; cut-off not given, nearly all actives have AC50 up to about 26 µM;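 note: cells exposed to compound for 48 hours before ATP readout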). As to conditions: CellTiter-Glo ATP luminescence.
The nature of test [14]: growth inhibition of DIPG cells – cell-based, MIPE4.0 library, CellTiter-Glo luminescence, qHTS (AID 1347066).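 Note: cells exposed to compound for 48 hours before readout.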 The following applies: SU-DIPG-VI viability, CellTiter-Glo ATP luminescence.
A short description of test [15]: growth inhibition of DIPG cells – cell-based, MIPE5.0 library, qHTS (AID 1347068; cut-off not given, nearly all actives have IC50 up to about 30 µM;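 for IC50: cells exposed to compound for 48 hours before viability readout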). As to conditions: SU-DIPG-XXV viability.
Test [16] in a line: galactose survival enhancers in mitochondrial complex I cybrids – cell-based, galactose medium, ATP luminescence, primary screen (AID 1645843;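 active = z-score of at least 1.8 in each of two replicates, scored against plate mean and spread of sample wells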;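 note: positive z means more ATP and so rescue of galactose-driven cybrid death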). As to conditions: complex I mutant cybrid cells, 72 h, stronger effect = higher value.
Test [17] in a line: JHH-DIPG-1 glioma cell viability, MIPE5.0 library, CellTiter-Glo luminescence, qHTS (AID 1347067; cut-off not given, nearly all actives have AC50 up to about 26 µM;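 note: cells exposed to compound for 48 hours before readout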). As to conditions: JHH-DIPG-1 glioma viability, CellTiter-Glo ATP luminescence.
The nature of test [18]: blockers of cellular phospholipid synthesis – cell-based, LOPAC library, screen 4, primary screen (AID 1347384; call rule not given here). As to conditions: animal cells, phospholipid biosynthesis inhibition screen; at 10 µM.
A short description of test [19]: P. berghei load reduction in hepatocytes – cell-based, HepG2, luciferase luminescence, HepG2 viability, primary screen (AID 624349; in the data active = parasite load remaining mostly below about 12%, no sharp cut-off; inactive = mostly above about 10%;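 note: 100% = mean of DMSO negative control wells on the same plate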). As to conditions: P. berghei liver stage in HepG2, luciferase luminescence, concentration not given here; parasite load remaining: stronger effect = lower value; viability: measured here: HepG2 viability without parasites.
[20] abbreviates: MELAS cybrid survival, CellTiter-Glo 48 h, stronger effect = higher value.
Setting [21] is: Rieske KO mouse fibroblast survival, CellTiter-Glo 72 h.
Where [22] appears, read: stronger effect = lower value, cell number ratio, induced over uninduced.
The mark [23] stands for this setting: measured here: relative caspase fold change +Dox/-Dox.
[24] abbreviates: measured here: total cells with miR-34 induction, stronger effect = lower value.
The mark [25] stands for this setting: measured here: total cells without miR-34 induction.

As to `COc1cccc(N(C)C(=S)Oc2ccc3c(c2)CCCC3)n1`, the nuclear beta-catenin stimulation is 0.4% (inactive) in test [1] (at 10 µM) and 0.4% in test [1] (stimulation, at 2 µM). Moreover, the insulin secretion stimulation in test [2] is -2.1% (inactive). Moreover, in test [3], the viability decrease was 48.8% (inactive). Moreover, the tube area decrease in [4] was 17.8% (inactive). In [5], the GLP1 secretion stimulation was -2.3% (inactive). Moreover, the inhibition of viability in test [6] is 13.6% (inactive). In addition, the viability decrease (inhibition) is 54.5% (active) in test [7] and 55.4% (active) in test [8]. For the same compound, the outcome in [9] and in test [10] was inactive. Besides, the z-score in test [11] (setting [20]) was 0.186 (inactive); in test [11] (setting [21]), -0.761.

As for `O=C(O)[C@H](O)c1ccccc1`, the nuclear beta-catenin stimulation in test [1] (at 10 µM) was 3.7% (inactive); in test [1] (stimulation, at 2 µM), 3.1%. Further, the insulin secretion stimulation in [2] was -0.6% (inactive). The viability decrease in [3] is -6.9% (inactive). In test [4], the tube area decrease is -9.1% (inactive). The GLP1 secretion stimulation in test [5] was 1.8% (inactive). Further, in [6], the inhibition of viability is -5.47% (inactive). The viability decrease (inhibition) in test [7] is -30.4% (inactive); in test [8] it was -21.9% (inactive). Besides, the fold change in test [12] (setting [22]) was 0.975 (inactive); in test [12] (setting [23]), 0.478. The cell count amounted to 5430 in test [12] (setting [24]) and 5570 in [12] (setting [25]).

As for `CC(C)(C)C(=O)OCOP(=O)(COCCn1cnc2c(N)ncnc21)OCOC(=O)C(C)(C)C`, the nuclear beta-catenin stimulation in test [1] (at 10 µM) was 79.6% (active); in test [1] (stimulation, at 2 µM), 72.7%. Besides, in test [2], the insulin secretion stimulation is 3.5% (inactive). The viability decrease in test [3] is 95.4% (active). The tube area decrease in [4] was 100% (active). Moreover, in test [5], the GLP1 secretion stimulation was 2.8% (inactive). Moreover, in [6], the inhibition of viability is 73.3% (active). The viability decrease (inhibition) was 95.4% (active) in [7] and 78.5% (active) in test [8]. The AC50 is 7.43 µM (active) in [10], 20.9 µM (active) in test [13] and 16.6 µM (active) in test [14]. Also, the call in test [15] was inactive. Also, the fold change is 0.906 (inactive) and 0.857 (inactive) in test [12] (setting [22]); 0.703 and 1.46 in test [12] (setting [23]). Besides, the cell count in [12] (setting [24]) is 5980 and 5100; in test [12] (setting [25]), 6600 and 5960. Besides, the z-score in test [11] (setting [20]) was -0.539 (inactive) and -0.165 (inactive); in [11] (setting [21]), 0.795 and 0.351; in [16] it was -0.625 (inactive).

As to `CCOC(=O)Nc1ccc(NCc2ccc(F)cc2)nc1N`, the nuclear beta-catenin stimulation in test [1] (at 10 µM) is 0.2% (inactive); in test [1] (stimulation, at 2 µM), 2.4%. Moreover, the insulin secretion stimulation in [2] was 1.9% (inactive). Moreover, in test [3], the viability decrease was 5.6% (inactive). Further, in test [4], the tube area decrease is -7.5% (inactive). Also, the GLP1 secretion stimulation in [5] was -1.1% (inactive). Further, the inhibition of viability in [6] is 18.8% (inactive). The viability decrease (inhibition) in test [7] was 1.7% (inactive); in test [8], 8.6% (inactive). Moreover, the outcome in [10], in test [14], in [17] and in test [18] was inactive. The fold change in test [12] (setting [22]) was 1.05 (inactive) and 0.965 (inactive); in test [12] (setting [23]), 0.797 and 0.68. Also, the cell count is 10200 and 8110 in test [12] (setting [24]); 9760 and 8410 in [12] (setting [25]). The values for the z-score in [11] (setting [20]), in test [11] (setting [21]) and in test [16] were -0.196 (inactive), -0.17 and 1.55 (inactive), respectively.

Regarding `COC(=O)C1=C(C)NC(C)=C(C(=O)OCCN2CCN(C(c3ccccc3)c3ccccc3)CC2)C1c1cccc([N+](=O)[O-])c1` (stereo unspecified), the parasite load remaining in [19] was 20.2% (inactive). Also, in test [19], the viability was 100%. The nuclear beta-catenin stimulation in [1] (at 10 µM) was 7.1% (inactive); in [1] (stimulation, at 2 µM), 1.4%. Besides, in test [2], the insulin secretion stimulation is -1.1% (inactive). Also, the viability decrease in [3] is 52.2% (active). Besides, the tube area decrease in test [4] was 106% (active). Further, the GLP1 secretion stimulation in [5] was -1.8% (inactive). Besides, the inhibition of viability in test [6] is 78.5% (active). In addition, the viability decrease (inhibition) was 135% (active) in test [7] and 96.4% (active) in [8]. Further, the result in test [9], in test [10] and in test [14] was inactive. The values for the AC50 in test [13] and in test [17] were 5.9 µM (active) and 13.2 µM (active), respectively. For the same compound, in test [15], the IC50 was 8.33 µM (active). Further, the z-score in [11] (setting [20]) was -0.211 (inactive) and -0.214 (inactive) and 0.218 (inactive); in test [11] (setting [21]), 1.09 and 0.891 and 0.572; in test [16], -1.36 (inactive).

These data come from PubChem BioAssay.
